Assay results reported in PubChem BioAssay AID2162 (National Center for Advancing Translational Sciences (NCATS), 2009).
Inconclusive results are not listed. Activity calls are given as the source filed them. Calls follow the shape of the dose curve; as a rule, active = well fitted inhibition curve with a large enough effect; inconclusive = small, poorly fitted or top-dose-only effect; inactive = flat fitted curve, though single readings scatter.

target: Polyunsaturated fatty acid lipoxygenase ALOX12 (Homo sapiens) (UniProt P18054); test: Confirmation qHTS Assay for Inhibitors of 12-hLO (12-human lipoxygenase); settings: purified 12-hLO, xylenol orange absorbance; activity change, negative = inhibition: hits give low values
Sequence (P18054 whole entry, looked up): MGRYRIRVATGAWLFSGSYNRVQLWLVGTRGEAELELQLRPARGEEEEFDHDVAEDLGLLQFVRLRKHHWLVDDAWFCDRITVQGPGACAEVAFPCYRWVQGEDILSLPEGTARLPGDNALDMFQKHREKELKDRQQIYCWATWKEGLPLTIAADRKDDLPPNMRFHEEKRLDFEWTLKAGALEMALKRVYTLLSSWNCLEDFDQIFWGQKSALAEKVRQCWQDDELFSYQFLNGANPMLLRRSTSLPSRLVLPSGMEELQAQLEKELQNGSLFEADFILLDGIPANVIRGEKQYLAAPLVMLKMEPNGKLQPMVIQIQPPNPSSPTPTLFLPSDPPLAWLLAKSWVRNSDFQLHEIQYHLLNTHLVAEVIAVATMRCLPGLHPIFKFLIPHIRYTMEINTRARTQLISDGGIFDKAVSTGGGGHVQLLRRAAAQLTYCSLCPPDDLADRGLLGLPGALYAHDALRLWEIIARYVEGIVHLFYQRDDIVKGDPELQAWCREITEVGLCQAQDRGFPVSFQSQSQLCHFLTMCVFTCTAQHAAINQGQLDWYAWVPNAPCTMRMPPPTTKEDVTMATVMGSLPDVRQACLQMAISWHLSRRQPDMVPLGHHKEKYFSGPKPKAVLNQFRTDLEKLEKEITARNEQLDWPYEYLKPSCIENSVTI
How it was run: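 Enzyme reaction at room temperature: 150 nM 12hLO preincubated 15 min with compound, then 40 uM arachidonic acid for 30 min. Product quantified via Fe(III)-xylenol orange, 30 min, 573-to-405 nm absorbance ratio; buffer 25 mM Hepes pH 7.0 with Triton X-100.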

Potency, active:
CCCC(=O)NC(c1ccco1)c1cc(Cl)c2cccnc2c1O (stereo not given) 2.82 µM
CCC(=O)NC(c1ccc(C)cc1)c1ccc2cccnc2c1O (stereo not given) 31.6 µM
Oc1ccccc1C1Nc2cccc3cccc(c23)N1 39.8 µM
CC(=O)N1CCN(c2ccc(NCc3ccccc3)cc2)CC1 31.6 µM
Oc1ccc2ccccc2c1CNc1cnc2ccccc2c1 5.01 µM
O=C(Nc1nnc(-c2ccccc2)o1)c1ccc(Cl)cc1 4.47 µM
CCC(=O)NC(c1ccc(C)cc1)c1cc([N+](=O)[O-])c2cccnc2c1O (stereo not given) 28.2 µM
c1csc(C2Nc3cccc4cccc(c34)N2)c1 15.8 µM

Activity change, negative = inhibition, inactive:
O=C(OCC#CCSc1nnc(-c2cccc3ccccc23)o1)c1ccc(Br)cc1 -6.83%
CCC(=O)N(Cc1cc(=O)[nH]c2ccccc12)C1CCCCC1 3.25%
CN(C)c1oc(-c2ccc(OCc3ccccc3)cc2)nc1C#N -20.4%
O=C(OCC#CCSc1nnc(-c2cccc3ccccc23)o1)c1cnc[nH]1 -8.94%
CCOc1ccc(NS(=O)(=O)c2ccc3[nH]cc(C(=O)N(CC)CC)c(=O)c3c2)cc1 -15.5%
N=c1c(C(=O)NC2CCCC2)cc2c(=O)n3ccccc3nc2n1C1CCCC1 -15.4%
COCCSc1ccccc1C(=O)NCc1ccco1 -7.73%
Clc1ccc(-c2nnc(C3CCCCC3)o2)cc1 -9.47%
COc1ccc(NC(=O)CSc2nc(O)cc(=O)n2-c2ccccc2OC)cc1 -18%
COc1cccc(-c2nccc(NCc3ccccc3OC)n2)c1 -13.1%
COc1ccccc1CNc1ncncc1-c1ccoc1 -18.9%
O=c1c(-c2ccc3c(c2)OCCO3)coc2cc(O)cc(O)c12 -27%
